Compounds without any hit were thinned out: in the full panel of roughly 83,000, 20% have a hit.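 Testing used 96-well plates and a 48-hour single-concentration exposure. Example: -40 means 40% of the starting cells died.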 A number with no mark means an inactive call. Activity calls are given as the source filed them. Rule for the calls: active = growth percent below 10; inactive = the rest.
Legend:
Assay in all cases: NCI-60 one-dose screen, 48 h (100 = growth as untreated, 0 = no growth, -100 = all killed)
Conditions in all cases: 10 µM unless noted
[1] = system: NCI-H23 lung
[2] = system: NCI-H226 lung
[3] = system: NCI-H322M lung
[4] = system: HOP-62 NSCLC
[5] = system: HOP-92 NSCLC
[6] = system: NCI-H522 lung
[7] = system: A549/ATCC NSCLC
[8] = system: 786-0 renal
[9] = system: COLO 205 colon

With `CN1CCN(Cc2ccc(/C=N/Nc3ccnc4cc(Cl)ccc34)cc2)CC1` the growth [1] was 89.2%, the growth [2] was 88.4% and the growth [3] was 87.5%. The growth [4] was 80.5%, the growth [5] was 64.3% and the growth [6] was 101%. For the same compound, the growth [7] was 83.7%, the growth [8] was 77.7% and the growth [9] was 93.2%.

For `Cc1csc(/N=C(N)/N=C(\N)c2cccnc2)n1`, the growth [1] was 78%, the growth [2] was 85.4% and the growth [3] was 87.2%. The growth [4] was 74.1%, the growth [5] was 51.7% and the growth [6] was 54.4%. It also gave a growth [7] of 82%, a growth [8] of 90.6% and a growth [9] of 81.8%.

`CC[C@]12C=CCN3CC[C@]4(C(=C(C(=O)OC)C1)Nc1cc5c(cc14)[C@@H]1[C@H](O5)[C@@H](O)[C@@]4(CC)CC(C(=O)OC)=C5Nc6cc(O)ccc6[C@@]56CCN1C46)C32` (stereo partly drawn) was tested, and the growth [1] was -40.9% (active), the growth [2] was -1.32% (active) and the growth [3] was 0.163% (active). The growth [4] was 16.6%, the growth [5] was 35.5% and the growth [6] was -22.8% (active). For the same compound, the growth [7] was 20.2%, the growth [8] was 6.94% (active) and the growth [9] was -48% (active).

Compound `N#Cc1c(-c2cccs2)cc(-c2cnccn2)nc1SCC(=O)N/N=C/c1ccncc1` has a growth [1] of 102%, a growth [2] of 104% and a growth [3] of 116%. It also gave a growth [4] of 106%, a growth [5] of 98.4% and a growth [7] of 107%. For the same compound, the growth [8] was 104% and the growth [9] was 118%.

For `CNC(=O)Nc1ccc(Nc2cc(-c3ccc(-n4cccn4)cc3)[nH]n2)c(C)c1`, the growth [1] was 102%, the growth [2] was 104% and the growth [3] was 101%. It also gave a growth [4] of 106%, a growth [5] of 173% and a growth [6] of 96.1%. The growth [7] was 102%, the growth [8] was 111% and the growth [9] was 124%.

`COc1cccc2c1[C@H](OC)[C@]13O[C@@]1(C2=O)[C@H](O)[C@H](C)[C@@](O)(C(=O)[C@@H]1O[C@H]1C)[C@@H]3O` was tested, and the growth [1] was -63.9% (active), the growth [2] was -54.4% (active) and the growth [3] was 1.69% (active). For the same compound, the growth [4] was -26% (active), the growth [5] was -16.8% (active) and the growth [6] was -31.9% (active). For the same compound, the growth [7] was -16.7% (active), the growth [8] was -16.9% (active) and the growth [9] was -44.9% (active).

For `O=C(CSc1nc2ccccc2c(=O)n1-c1ccc(Cl)c(Cl)c1)Nc1ccc(S(=O)(=O)Nc2ccc(Cl)nn2)cc1`, the growth [1] was 91.6%, the growth [2] was 90.9% and the growth [3] was 91.7%. For the same compound, the growth [4] was 87.8%, the growth [5] was 72.5% and the growth [6] was 90%. The growth [7] was 91.9%, the growth [8] was 98.9% and the growth [9] was 94.9%.

`COc1ccc2c(c1)C=CC1(O2)Oc2ccc(OC)cc2C=C1C` (stereo not drawn) gave a growth [1] of 39.7%, a growth [2] of 57.4% and a growth [3] of 49.5%. The growth [4] was 51%, the growth [5] was -6.57% (active) and the growth [6] was 10.7%. For the same compound, the growth [7] was 18.5%, the growth [8] was 26.5% and the growth [9] was 2.43% (active).

`O=C(CSc1cc[n+](CCCCO)c2ccccc12)n1ccc2ccccc21` gave a growth [1] of 95.8%, a growth [2] of 89.6% and a growth [3] of 96.8%. It also gave a growth [4] of 91.8%, a growth [5] of 103% and a growth [6] of 99.4%. For the same compound, the growth [7] was 103%, the growth [8] was 108% and the growth [9] was 106%.

In the case of `Cc1ccc(C)c(NC2=C(Cl)C(=O)c3nc(C)ccc3C2=O)c1`, the growth [1] was -38% (active), the growth [2] was 10.5% and the growth [3] was 24.2%. For the same compound, the growth [4] was 7.19% (active), the growth [5] was -13.8% (active) and the growth [7] was 31%. The growth [8] was 4.67% (active) and the growth [9] was 107%.

Source: PubChem BioAssay (NCI)
